Common to all, as to experiment: DAPPL (digital affinity profiling via proximity ligation, sequencing); 10 mM Tris-HCl pH 7.5, 50 mM NaCl, 1 mM DTT, 4% glycerol, room temperature, 30 min; GST-TFs on glutathione beads, 16-mer random dsDNA library, 0.1% formaldehyde crosslink after washing; high values mean tight binding
In test [1] the target is T1, FLI1 (Homo sapiens, UniProt Q01543 1-452).
T1 sequence: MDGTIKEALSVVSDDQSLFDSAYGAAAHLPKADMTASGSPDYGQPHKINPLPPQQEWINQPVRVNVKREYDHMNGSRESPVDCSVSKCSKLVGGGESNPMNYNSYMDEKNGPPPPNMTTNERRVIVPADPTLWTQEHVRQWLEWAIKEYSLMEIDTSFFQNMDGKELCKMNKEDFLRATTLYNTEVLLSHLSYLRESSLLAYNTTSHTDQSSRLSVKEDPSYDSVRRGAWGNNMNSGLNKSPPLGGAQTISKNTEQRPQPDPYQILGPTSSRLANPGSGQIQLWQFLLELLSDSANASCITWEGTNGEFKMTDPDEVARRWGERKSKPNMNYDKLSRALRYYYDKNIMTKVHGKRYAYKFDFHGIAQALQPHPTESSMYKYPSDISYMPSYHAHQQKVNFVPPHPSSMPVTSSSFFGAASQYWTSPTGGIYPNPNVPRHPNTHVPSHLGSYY
Conditions: protein: recombinant; tags: N-terminal GST; dsDNA, one strand shown. In short, it runs like this:
(§1)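 Yeast served to express human transcription factors as GST fusions, which were then captured on glutathione beads and labelled with DNA barcodes. Pooled with a tag-only sample, they were incubated with 200 nmole of a 16-mer random double-stranded DNA library for 30 min at room temperature in Tris/NaCl/DTT/glycerol buffer, washed, crosslinked with 0.1% formaldehyde, ligated by proximity, amplified by PCR and sequenced. Dividing each hexamer's read frequency for a factor by its frequency for the tag-only sample gives the binding signal.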

For test [2], the target named is T2, ELK1 (Homo sapiens, UniProt P19419 1-428).
T2 sequence: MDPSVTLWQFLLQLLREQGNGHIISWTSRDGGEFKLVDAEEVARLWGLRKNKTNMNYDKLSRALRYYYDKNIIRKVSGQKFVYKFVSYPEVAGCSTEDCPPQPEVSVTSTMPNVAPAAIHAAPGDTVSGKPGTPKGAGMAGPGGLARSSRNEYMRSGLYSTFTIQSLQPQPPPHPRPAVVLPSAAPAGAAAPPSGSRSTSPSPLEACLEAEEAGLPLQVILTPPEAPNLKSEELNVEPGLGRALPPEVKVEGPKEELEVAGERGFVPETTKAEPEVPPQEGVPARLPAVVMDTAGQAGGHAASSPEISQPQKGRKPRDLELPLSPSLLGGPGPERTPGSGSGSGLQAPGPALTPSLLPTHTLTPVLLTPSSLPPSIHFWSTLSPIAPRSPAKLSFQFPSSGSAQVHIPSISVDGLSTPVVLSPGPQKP
Conditions: protein: recombinant; tags: N-terminal GST; dsDNA, one strand shown. An outline of the steps:
as §1

Test [3] deals with T3, GABPA (Homo sapiens, UniProt Q06546 1-454).
T3 sequence: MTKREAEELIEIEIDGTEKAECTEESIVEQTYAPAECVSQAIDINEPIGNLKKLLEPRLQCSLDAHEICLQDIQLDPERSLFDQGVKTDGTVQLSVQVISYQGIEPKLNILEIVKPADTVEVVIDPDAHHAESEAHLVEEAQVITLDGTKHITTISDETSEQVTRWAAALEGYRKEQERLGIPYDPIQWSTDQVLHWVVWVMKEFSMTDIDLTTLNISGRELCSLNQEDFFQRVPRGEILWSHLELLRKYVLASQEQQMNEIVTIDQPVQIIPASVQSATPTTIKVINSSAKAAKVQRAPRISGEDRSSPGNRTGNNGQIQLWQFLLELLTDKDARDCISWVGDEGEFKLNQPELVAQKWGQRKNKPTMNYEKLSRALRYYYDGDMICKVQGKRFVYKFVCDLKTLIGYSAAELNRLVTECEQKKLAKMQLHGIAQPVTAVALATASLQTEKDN
Conditions: protein: recombinant; tags: N-terminal GST; dsDNA, one strand shown. An outline of the steps:
as §1

For test [4], the target named is T4, ERG (Homo sapiens, UniProt P11308 1-479).
T4 sequence: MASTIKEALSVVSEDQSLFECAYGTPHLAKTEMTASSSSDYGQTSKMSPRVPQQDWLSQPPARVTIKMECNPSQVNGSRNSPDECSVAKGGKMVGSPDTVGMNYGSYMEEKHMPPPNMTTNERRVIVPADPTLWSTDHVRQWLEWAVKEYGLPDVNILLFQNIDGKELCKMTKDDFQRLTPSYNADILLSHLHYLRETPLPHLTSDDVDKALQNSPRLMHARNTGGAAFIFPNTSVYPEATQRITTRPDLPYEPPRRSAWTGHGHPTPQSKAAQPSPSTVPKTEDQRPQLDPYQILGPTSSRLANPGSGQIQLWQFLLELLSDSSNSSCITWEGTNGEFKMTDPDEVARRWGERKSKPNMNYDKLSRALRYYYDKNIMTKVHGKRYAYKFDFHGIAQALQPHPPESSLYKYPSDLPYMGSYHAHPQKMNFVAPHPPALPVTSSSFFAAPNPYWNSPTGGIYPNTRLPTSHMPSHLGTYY
Conditions: protein: recombinant; tags: N-terminal GST; dsDNA, one strand shown. An outline of the steps:
as §1

Test [5] deals with ELF1 (Homo sapiens, UniProt P32519 1-619). The note with it: protein: recombinant; tags: N-terminal GST; dsDNA, one strand shown. An outline of the steps: as §1
For test [6], the target named is T5, EHF (Homo sapiens, UniProt Q9NZC4 1-300).
T5 sequence: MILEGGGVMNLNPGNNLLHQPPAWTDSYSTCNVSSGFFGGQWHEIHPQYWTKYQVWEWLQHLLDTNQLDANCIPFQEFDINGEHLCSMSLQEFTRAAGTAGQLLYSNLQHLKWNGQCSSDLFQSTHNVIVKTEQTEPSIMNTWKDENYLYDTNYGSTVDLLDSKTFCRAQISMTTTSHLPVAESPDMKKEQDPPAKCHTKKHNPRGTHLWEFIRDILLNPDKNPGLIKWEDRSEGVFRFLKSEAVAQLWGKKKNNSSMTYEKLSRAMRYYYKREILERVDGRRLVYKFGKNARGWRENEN
The note with it: protein: recombinant; tags: N-terminal GST; dsDNA, one strand shown. An outline of the steps:
as §1

In test [7] the target is SPI1 (Homo sapiens, UniProt P17947 1-270). Conditions: protein: recombinant; tags: N-terminal GST; dsDNA, one strand shown. An outline of the steps:
as §1

The target in test [8] is SPIB (Homo sapiens, UniProt Q01892 1-262). The note with it: protein: recombinant; tags: N-terminal GST; dsDNA, one strand shown. In short, it runs like this: as §1
Test [9] concerns the target T6, ELK3 (Homo sapiens, UniProt P41970 1-407).
T6 sequence: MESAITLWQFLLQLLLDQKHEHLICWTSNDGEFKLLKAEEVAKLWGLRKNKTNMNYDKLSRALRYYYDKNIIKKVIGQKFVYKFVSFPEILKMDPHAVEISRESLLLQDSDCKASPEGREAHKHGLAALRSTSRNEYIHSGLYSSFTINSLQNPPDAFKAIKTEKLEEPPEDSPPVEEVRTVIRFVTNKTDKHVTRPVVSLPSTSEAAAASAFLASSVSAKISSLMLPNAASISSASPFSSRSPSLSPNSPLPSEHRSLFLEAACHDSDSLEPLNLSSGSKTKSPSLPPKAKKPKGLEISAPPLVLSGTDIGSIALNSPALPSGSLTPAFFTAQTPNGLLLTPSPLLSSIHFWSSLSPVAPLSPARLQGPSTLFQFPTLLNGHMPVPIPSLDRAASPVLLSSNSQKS
The note with it: protein: recombinant; tags: N-terminal GST; dsDNA, one strand shown. An outline of the steps: as §1

For test [10], the target named is T7, FEV (Homo sapiens, UniProt Q99581 1-238).
T7 sequence: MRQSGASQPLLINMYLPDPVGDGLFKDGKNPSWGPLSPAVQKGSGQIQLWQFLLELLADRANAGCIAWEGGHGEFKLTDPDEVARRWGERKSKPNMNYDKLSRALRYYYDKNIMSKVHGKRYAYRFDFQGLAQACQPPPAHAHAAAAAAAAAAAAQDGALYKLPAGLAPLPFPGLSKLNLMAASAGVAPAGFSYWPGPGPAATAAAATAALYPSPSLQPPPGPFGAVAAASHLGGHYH
The note with it: protein: recombinant; tags: N-terminal GST; dsDNA, one strand shown. In short, it runs like this: as §1

In test [11] the target is ETV5 (Homo sapiens, UniProt P41161 1-510). Conditions: protein: recombinant; tags: N-terminal GST; dsDNA, one strand shown. In short, it runs like this:
as §1

Test [12] deals with HSF1 (Homo sapiens, UniProt Q00613 1-529). The note with it: protein: recombinant; tags: N-terminal GST; chain copies: 3; dsDNA, one strand shown. In short, it runs like this: as §1
The target of test [13] is T8, SPIC (Homo sapiens, UniProt Q8N5J4 1-248).
T8 sequence: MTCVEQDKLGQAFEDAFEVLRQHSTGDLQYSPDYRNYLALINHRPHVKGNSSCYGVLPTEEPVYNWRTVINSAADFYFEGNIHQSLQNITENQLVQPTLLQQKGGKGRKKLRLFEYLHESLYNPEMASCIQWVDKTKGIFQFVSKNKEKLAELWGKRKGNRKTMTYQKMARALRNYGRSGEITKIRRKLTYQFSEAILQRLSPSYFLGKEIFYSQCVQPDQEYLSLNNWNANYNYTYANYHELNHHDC
The note with it: protein: recombinant; tags: N-terminal GST; dsDNA, one strand shown. In short, it runs like this:
as §1

Test [14] deals with ELF4 (Homo sapiens, UniProt Q99607 1-663). Conditions: protein: recombinant; tags: N-terminal GST; dsDNA, one strand shown. An outline of the steps:
as §1

Test [15] deals with T9, ELK4 (Homo sapiens, UniProt P28324-2 1-405).
T9 sequence: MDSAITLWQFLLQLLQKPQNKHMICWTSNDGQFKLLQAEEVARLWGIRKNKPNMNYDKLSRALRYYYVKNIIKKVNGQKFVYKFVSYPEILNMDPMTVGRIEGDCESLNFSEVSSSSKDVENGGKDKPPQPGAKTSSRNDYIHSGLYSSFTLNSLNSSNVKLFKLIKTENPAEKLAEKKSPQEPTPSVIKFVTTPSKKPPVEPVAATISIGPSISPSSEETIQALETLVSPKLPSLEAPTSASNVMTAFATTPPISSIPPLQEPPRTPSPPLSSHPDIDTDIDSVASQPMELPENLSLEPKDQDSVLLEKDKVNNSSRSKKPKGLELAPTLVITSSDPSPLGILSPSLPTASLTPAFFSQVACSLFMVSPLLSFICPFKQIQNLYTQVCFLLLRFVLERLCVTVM
Conditions: protein: recombinant; tags: N-terminal GST; dsDNA, one strand shown. An outline of the steps:
as §1

For test [16], the target named is T10, ELF3 (Homo sapiens, UniProt P78545 1-371).
T10 sequence: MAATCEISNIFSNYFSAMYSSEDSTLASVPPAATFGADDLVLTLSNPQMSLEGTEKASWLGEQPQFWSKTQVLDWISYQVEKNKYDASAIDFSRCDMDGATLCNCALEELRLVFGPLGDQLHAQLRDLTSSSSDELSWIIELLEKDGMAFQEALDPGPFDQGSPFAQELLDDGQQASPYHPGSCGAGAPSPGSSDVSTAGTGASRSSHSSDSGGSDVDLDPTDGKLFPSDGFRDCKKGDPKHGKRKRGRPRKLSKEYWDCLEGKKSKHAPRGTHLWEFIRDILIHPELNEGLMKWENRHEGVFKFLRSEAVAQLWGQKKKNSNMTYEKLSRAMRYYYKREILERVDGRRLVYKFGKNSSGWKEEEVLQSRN
Conditions: protein: recombinant; tags: N-terminal GST; dsDNA, one strand shown. An outline of the steps:
as §1

The target of test [17] is CRX (Homo sapiens, UniProt O43186 1-299). Conditions: protein: recombinant; tags: N-terminal GST; dsDNA, one strand shown. An outline of the steps: as §1
Test [18] deals with ETV1 (Homo sapiens, UniProt P50549 1-477). Conditions: protein: recombinant; tags: N-terminal GST; dsDNA, one strand shown. An outline of the steps:
as §1

Sequence of ETV5 (P41161 whole entry): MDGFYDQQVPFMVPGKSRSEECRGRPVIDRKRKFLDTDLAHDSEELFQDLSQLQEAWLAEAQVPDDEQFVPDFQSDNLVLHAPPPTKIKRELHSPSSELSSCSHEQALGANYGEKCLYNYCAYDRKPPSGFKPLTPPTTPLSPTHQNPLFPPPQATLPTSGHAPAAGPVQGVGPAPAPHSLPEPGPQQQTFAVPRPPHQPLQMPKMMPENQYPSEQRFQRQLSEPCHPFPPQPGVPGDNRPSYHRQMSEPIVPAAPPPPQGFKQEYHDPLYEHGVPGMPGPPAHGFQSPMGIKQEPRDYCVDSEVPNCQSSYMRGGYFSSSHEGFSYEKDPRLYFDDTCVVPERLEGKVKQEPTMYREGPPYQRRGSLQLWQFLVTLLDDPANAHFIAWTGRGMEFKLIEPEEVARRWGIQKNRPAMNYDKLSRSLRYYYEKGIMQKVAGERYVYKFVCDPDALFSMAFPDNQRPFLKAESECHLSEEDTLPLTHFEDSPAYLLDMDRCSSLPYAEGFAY
Sequence of SPIB (Q01892 whole entry): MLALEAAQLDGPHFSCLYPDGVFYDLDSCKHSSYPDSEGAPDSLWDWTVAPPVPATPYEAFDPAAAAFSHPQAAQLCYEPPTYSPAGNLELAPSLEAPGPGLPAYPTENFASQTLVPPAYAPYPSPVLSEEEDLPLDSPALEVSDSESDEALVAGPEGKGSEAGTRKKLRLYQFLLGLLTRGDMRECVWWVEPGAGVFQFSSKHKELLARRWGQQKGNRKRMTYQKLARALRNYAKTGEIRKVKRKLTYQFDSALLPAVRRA
Sequence of HSF1 (Q00613 whole entry): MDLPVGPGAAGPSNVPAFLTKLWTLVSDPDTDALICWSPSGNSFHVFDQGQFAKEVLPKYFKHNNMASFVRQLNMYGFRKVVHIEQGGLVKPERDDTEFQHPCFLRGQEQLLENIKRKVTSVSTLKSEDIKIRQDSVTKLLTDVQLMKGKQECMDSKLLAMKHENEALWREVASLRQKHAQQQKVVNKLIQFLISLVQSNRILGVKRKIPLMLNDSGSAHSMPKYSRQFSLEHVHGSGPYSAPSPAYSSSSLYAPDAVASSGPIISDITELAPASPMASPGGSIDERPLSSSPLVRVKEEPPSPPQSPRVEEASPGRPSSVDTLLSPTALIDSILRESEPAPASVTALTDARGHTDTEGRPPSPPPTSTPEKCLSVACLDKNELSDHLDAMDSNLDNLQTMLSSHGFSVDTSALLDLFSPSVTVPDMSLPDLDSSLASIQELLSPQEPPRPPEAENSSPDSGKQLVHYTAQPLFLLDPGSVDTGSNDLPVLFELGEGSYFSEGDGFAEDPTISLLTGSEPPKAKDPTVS
Sequence of ELF4 (Q99607 whole entry): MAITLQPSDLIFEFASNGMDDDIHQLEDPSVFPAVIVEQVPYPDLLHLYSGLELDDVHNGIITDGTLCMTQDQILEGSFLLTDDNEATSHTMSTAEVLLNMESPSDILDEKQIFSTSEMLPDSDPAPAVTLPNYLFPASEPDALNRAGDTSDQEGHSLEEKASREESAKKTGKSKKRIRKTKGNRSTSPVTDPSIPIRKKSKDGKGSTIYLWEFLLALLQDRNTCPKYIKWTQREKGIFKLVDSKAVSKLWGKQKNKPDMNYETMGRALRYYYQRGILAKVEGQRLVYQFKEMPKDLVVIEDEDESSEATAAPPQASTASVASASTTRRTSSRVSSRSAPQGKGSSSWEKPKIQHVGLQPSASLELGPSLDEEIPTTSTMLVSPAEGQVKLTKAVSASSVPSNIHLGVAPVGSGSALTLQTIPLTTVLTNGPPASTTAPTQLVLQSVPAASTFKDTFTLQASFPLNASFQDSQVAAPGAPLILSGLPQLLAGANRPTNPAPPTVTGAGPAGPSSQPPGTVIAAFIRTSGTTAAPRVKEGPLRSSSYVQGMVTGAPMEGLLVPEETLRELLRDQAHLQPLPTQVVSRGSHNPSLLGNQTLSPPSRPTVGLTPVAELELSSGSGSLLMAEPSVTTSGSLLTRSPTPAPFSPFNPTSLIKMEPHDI
Sequence of ELF1 (P32519 whole entry): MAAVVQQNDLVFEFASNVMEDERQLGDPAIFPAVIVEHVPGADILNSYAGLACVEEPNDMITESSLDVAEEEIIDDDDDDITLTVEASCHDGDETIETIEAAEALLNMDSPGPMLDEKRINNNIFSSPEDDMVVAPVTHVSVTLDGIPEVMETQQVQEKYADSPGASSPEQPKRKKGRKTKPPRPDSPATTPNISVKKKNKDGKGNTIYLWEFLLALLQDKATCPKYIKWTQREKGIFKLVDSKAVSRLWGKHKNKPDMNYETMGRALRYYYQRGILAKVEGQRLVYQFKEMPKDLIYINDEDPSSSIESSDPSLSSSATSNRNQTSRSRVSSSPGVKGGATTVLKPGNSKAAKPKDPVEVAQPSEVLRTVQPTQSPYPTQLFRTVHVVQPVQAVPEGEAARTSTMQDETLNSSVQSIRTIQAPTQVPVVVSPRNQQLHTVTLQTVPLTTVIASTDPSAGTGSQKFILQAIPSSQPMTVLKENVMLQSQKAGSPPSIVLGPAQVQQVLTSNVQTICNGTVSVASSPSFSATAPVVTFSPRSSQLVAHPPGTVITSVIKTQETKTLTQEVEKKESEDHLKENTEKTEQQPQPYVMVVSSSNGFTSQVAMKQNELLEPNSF
Sequence of ETV1 (P50549 whole entry): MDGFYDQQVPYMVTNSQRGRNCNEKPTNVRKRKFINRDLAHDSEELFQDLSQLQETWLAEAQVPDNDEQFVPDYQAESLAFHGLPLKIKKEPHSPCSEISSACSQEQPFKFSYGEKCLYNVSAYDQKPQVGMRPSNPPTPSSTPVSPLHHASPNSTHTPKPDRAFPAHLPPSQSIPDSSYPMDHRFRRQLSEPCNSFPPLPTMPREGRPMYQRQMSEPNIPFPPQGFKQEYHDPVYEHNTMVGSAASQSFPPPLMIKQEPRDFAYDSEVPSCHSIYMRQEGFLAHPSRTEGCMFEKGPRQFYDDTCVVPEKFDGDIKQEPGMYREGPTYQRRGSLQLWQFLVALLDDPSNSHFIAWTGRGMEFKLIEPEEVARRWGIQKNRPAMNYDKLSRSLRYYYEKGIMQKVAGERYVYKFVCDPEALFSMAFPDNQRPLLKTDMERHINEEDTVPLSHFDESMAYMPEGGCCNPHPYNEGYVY
Sequence of CRX (O43186 whole entry): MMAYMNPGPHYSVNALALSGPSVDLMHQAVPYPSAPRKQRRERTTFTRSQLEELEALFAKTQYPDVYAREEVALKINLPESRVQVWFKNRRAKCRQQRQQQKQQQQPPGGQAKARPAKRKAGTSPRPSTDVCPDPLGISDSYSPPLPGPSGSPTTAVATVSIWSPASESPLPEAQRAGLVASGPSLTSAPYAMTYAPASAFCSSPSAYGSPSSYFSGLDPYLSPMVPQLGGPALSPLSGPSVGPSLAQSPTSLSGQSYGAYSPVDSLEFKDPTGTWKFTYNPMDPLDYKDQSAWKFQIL

With GTTTAT, the binding signal in test [1] was 1.09 fold enrichment (6-mer frequency, TF over GST control); in test [2], 1.02 fold enrichment (6-mer frequency, TF over GST control); in test [3], 1.08 fold enrichment (6-mer frequency, TF over GST control); in [4], 1.05 fold enrichment (6-mer frequency, TF over GST control); in test [5], 1.06 fold enrichment (6-mer frequency, TF over GST control); in test [6], 1.06 fold enrichment (6-mer frequency, TF over GST control). The binding signal is 1.07 fold enrichment (6-mer frequency, TF over GST control) in test [7]; 1.1 fold enrichment (6-mer frequency, TF over GST control) in test [8]; 1.12 fold enrichment (6-mer frequency, TF over GST control) in test [9]; 1.02 fold enrichment (6-mer frequency, TF over GST control) in test [10]; 1.07 fold enrichment (6-mer frequency, TF over GST control) in [11]; 1.14 fold enrichment (6-mer frequency, TF over GST control) in test [12]. For the same sequence, the binding signal in test [13] was 1.12 fold enrichment (6-mer frequency, TF over GST control); in test [14], 1.07 fold enrichment (6-mer frequency, TF over GST control); in test [15] it was 1.05 fold enrichment (6-mer frequency, TF over GST control); in test [16], 1.27 fold enrichment (6-mer frequency, TF over GST control); in test [17], 1.33 fold enrichment (6-mer frequency, TF over GST control); in [18], 1.03 fold enrichment (6-mer frequency, TF over GST control).

For the origin of these results see article PMC7862700, “An all-to-all approach to the identification of sequence-specific readers for epigenetic DNA modifications on cytosine”.
